hgDAF-12 ag: H. glycines DAF-12 receptor agonists, primary screen, cell-based, luminescence, HEK293, GAL4 fusion, UAS-luciferase | 1.8% of 370,000 active | Nuclear hormone receptor DAF-12 (Heterodera glycines), GAL4 fusion | HEK293 GAL4-hgDAF12 UAS-luciferase reporter, agonist luminescence; normalized to butyrate control | activation, % at 6.8 µM | AID 687014, 2013;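 active means activation above a cutoff set at the mean of all screened compounds plus 3 SD, cut at about 10% in these data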;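 further: 0% = DMSO wells and 100% = sodium butyrate wells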
ssDAF12 agonist: S. stercoralis DAF-12 nuclear receptor activators, primary screen, cell-based, luminescence, HEK293, GRIP1 co-expression, lit1-tk-luc. activation, % at 6.8 µM. AID 652126, 2013. HEK293 ssDAF-12/GRIP1 lit1-tk-luc reporter; % of 3 µM dafachronic acid response. 1% of 370,000 active;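 active means activation above the mean over all tested compounds plus 3 SD, cut at about 0.9% in these data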;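 further: 0% = DMSO-only wells and 100% = 3 µM delta7-dafachronic acid wells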
hcDAF-12 act: H. contortus DAF-12 nuclear receptor activators, primary screen, cell-based, luminescence, HEK293, lit1-tk-luc reporter | HEK293 hcDAF-12 lit1-tk-luc reporter; 0% DMSO, 100% Δ7-dafachronic acid | 1.4% of 370,000 active | activation, % at 6.8 µM;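 active means activation above the mean of all tested compounds plus 3 SD, cut at about 5.5% in these data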;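 further: 100% = response to 3 µM Δ7-dafachronic acid high control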
DAX1 inh-1: DAX1 (NR0B1) inhibitors on StAR promoter, primary screen, cell-based, luminescence, SF-1 (NR5A1), full-length DAX-1 | 1.1% of 370,000 active | AID 652010, 2013 | HEK293T StAR-luciferase reporter, SF-1/DAX-1 repression relief | inhibition, % at 6.8 µM;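 active means inhibition above the mean over all tested compounds plus 3 SD, cut at about 3.6% in these data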;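 further: 0% = DAX-1 cells with DMSO and 100% = cells lacking DAX-1 with DMSO; higher inhibition means more luminescence from relief of DAX-1 repression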
AHR activator: AHR activators, primary screen, cell-based, luminescence, luciferase reporter, human. 2.5% of 320,000 active. AID 2796, 2010. AHR-responsive luciferase reporter cells. activation, % at 5 µM; in the data active means activation above about 47%;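 further: 0% = vehicle wells and 100% = reference agonist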
DAX1 inh-2: DAX1 (NR0B1) inhibitors, primary screen, cell-based, HEK293, Gal4-DAX1, luciferase luminescence; Nuclear receptor subfamily 0 group B member 1 (Homo sapiens), P51843; HEK293 Gal4-DAX1 luciferase reporter; inhibition, % at 6.75 µM; 0.99% of 340,000 active;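 active means inhibition above the mean over all tested compounds plus 3 SD, cut at about 4.2% in these data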;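 further: 0% = DAX1-transfected cells with DMSO and 100% = empty-vector control cells with DMSO; inhibition shows as a rise in luminescence from relieved DAX1 repression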
Target sequence (P51843 207-470 limits assumed): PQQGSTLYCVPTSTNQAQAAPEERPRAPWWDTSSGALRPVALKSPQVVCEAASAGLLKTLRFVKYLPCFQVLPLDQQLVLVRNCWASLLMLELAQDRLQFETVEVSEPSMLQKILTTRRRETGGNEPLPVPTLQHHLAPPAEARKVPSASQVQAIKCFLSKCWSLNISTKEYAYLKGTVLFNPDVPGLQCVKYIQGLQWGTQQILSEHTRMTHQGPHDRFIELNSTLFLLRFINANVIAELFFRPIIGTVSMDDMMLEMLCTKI
Starred values were filed as active, the others as inactive; . = no result given. Sampled rows, rich in hits. Any-hit rate of the full collection: about 5.7%.

SMILES	hgDAF-12 ag	ssDAF12 agonist	hcDAF-12 act	DAX1 inh-1	AHR activator	DAX1 inh-2
O=S(=O)(Nc1ccc(-c2cn3ccccc3n2)cc1)c1ccccc1	6	-1	1	0	-3	4.3*
CCc1nc(Nc2ccc3c(c2)OCCO3)c2oc3ccccc3c2n1	-4	-2	-4	-2	63*	-1
O=C(N/N=C/c1cccs1)c1ccccn1	12*	0	5	3	3	2
CC(C)(C)c1ccc(-c2cn(C[C@H](Cc3ccccc3)n3c(=O)c4ccccc4n3Cc3ccccc3)nn2)cc1	0	-1	1	-1	.	.
C=CCNC(=S)N1C[C@H]2CON(C)[C@H]2C[C@H]1c1ccccc1Br	-2	-2	-1	3	.	.
Cc1nn(-c2ccccc2)c2c1C(c1cccs1)C(C#N)=C(N)O2 (stereo unspecified)	.	.	.	.	55*	-1
O=C(O)CN1C(=O)COc2cc(S(=O)(=O)N3CCCC3)ccc21	-1	-1	0	0	0	5.8*
CC(C)c1ccc(NC(=O)c2cccc(NC3=NC4CS(=O)(=O)CC4S3)c2)cc1 (stereo unspecified)	3	-1	1	2	1	1
Nc1[nH]c(C(=O)c2ccc(Br)cc2)c(-c2ccc3ccccc3c2)c1C(=O)NCCc1c[nH]c2ccccc12	2	0	3	1	.	.
Cn1ccsc1=NC(=O)c1ccccc1F	5	-1	-1	0	8	0
CCCSc1nc2c(cnn2-c2ccccc2)c(=O)[nH]1	-1	-1	-2	0	44	1
COc1ccc(C)cc1Nc1nc(-c2ccccc2O)nc2ccccc12	-2	1	5	0	19	0
CSc1nc(O)c(C(c2ccc(O)cc2)c2c(O)nc(SC)[nH]c2=O)c(=O)[nH]1	0	-1	1	0	-2	-1
CCOc1ccc(NC(=S)Nc2ccc3nsnc3c2)cc1	0	-1	1	0	51*	-2
CCOC(=O)N1CCN(C(=O)CSCC(=O)Nc2nc(-c3ccc4c(c3)OCO4)cs2)CC1	.	.	.	.	63*	-1
CCOC(=O)c1c(C)[nH]c(C(=O)OCCOc2ccccc2C)c1C	11*	0	4	3	.	3
Cc1nc(NC(=O)COC(=O)CCc2ccccc2)c(Cl)cc1Cl	0	-1	-1	0	3	-1
CC1=CC(=O)c2c(O)ccc(O)c2C1=O	.	.	.	.	2	.
Cc1ccc(OCC(=O)NC2CCS(=O)(=O)C2)c(C)c1 (stereo unspecified)	2	-1	0	0	.	1
O=C(NCCc1ccccc1)c1cccnc1	11*	-1	1	1	2	2
C[C@H](CO)N1C[C@H](C)[C@@H](CN(C)C)Oc2c(NC(=O)CCC(F)(F)F)cccc2C1=O	3	-1	-1	0	0	0
O=C1NC(=O)/C(=C\c2cn(Cc3ccccc3F)c3ccccc23)N1	3	-1	0	0	39	-1
CCN(C(=O)Cn1c(=O)oc2ccccc21)c1cccc(C)c1	-1	0	1	0	0	2
Cc1ccccc1NCC(=O)N/N=C/c1c[nH]c2ccccc12	0	-1	4	-1	62*	-2
CC(C)Oc1ccc2c(=O)c(-c3ccccc3)coc2c1	14*	0	3	8.3*	-7	1
SMILES	hgDAF-12 ag	ssDAF12 agonist	hcDAF-12 act	DAX1 inh-1	AHR activator	DAX1 inh-2
Cc1csc(=NC(=O)c2ccccc2)n1Cc1ccco1	0	-1	0	0	4	0
O=[N+]([O-])c1ccc(O)c(Nc2ncnc3ccc(Br)cc23)c1	-1	-1	1	0	75*	0
O=S1(=O)CCOC[C@H](CC2CCCCC2)N1Cc1ccccc1Br	-1	-1	-1	0	2	1
COc1ccc(OC)c(CCNC(=O)CC2Oc3ccccc3NC2=O)c1 (stereo unspecified)	-1	-1	2	0	52*	2
CCOc1ccc2[nH]c3c(N4CCC5(CC4)OCCO5)ncnc3c2c1	-3	-2	-2	-1	71*	.
CSCCC(N=C(NS(=O)(=O)c1ccccc1)c1ccccc1)C(=O)O (stereo unspecified)	-2	2.4*	-2	-1	-1	0
Cc1ccc(NC(=O)CNCc2ccccc2OCC(=O)Nc2ccc(I)cc2)cc1	4	-1	-3	0	.	.
O=P(Cc1ccncc1)(c1ccccc1)c1ccccc1	-2	0	1	0	0	5.9*
CCn1c(=O)cc(OCC(=O)NCCC(C)C)c2ccccc21	-2	0.9*	0	0	5	1
CC(C)CNC(=O)CC(=O)N/N=C/c1ccc(Br)cc1	-1	0	-2	0	4	0
O=C(Nc1nccs1)c1ccc2c(c1)OCO2	11*	0	4	1	20	2
Cc1ccc(C(=O)Nc2ccc(N3CCN(C)CC3)cc2)cc1C	9	0	3	1	3	4.7*
CCN(C[C@H]1N[C@@](C)(C(=O)OC)[C@H]2C(=O)N(Cc3ccccc3)C(=O)[C@@H]12)C(=O)Nc1ccc(Cl)cc1	-2	-1	-1	2	2	-2
CC(=O)Nc1ccc2c(c1)Cc1c(F)cccc1-2	11*	0	5	4.3*	.	2
CCN(CC(=O)Nc1c(F)cccc1F)C(=O)CCc1ccc(OC)cc1	-2	-2	-1	0	0	1
O=[N+]([O-])c1cc(-c2cccnc2)n[nH]1	2	-1	3	0	.	0
COc1ccc(C(C(=O)NC(C)(C)C)n2c(=O)c(-c3cc4ccccc4[nH]3)nc3ccccc32)cc1 (stereo unspecified)	2	0	3	0	.	.
COc1ccccc1CCc1nnc(CCC(=O)N(C)Cc2ccncc2C)o1	-1	-2	-1	-1	5	-2
COc1ccc(OC)c(/C=N/NC(=O)c2cc3c(OC)c(OC)ccc3[nH]2)c1	1	-2	0	-1	79*	-1
O=C(CC1C(=O)NCCN1Cc1c(F)cccc1Cl)NCCCn1cccn1 (stereo unspecified)	0	-1	-1	0	3	0
Cn1ncc2c(NCCO)nc(Cl)nc21	-2	1.5*	-2	0	.	1
Cc1ccc2sc(NNC(=O)c3cc(-c4cccs4)nc4ccccc34)nc2c1C	0	0	1	1	24	.

High-throughput results from PubChem.
